From PMC5540273 (PLoS ONE, 2017)

These molecules were tested on T1, JNK3. Conditions: concentration: 1 μM, replicates: in singlicate; n = 1.
T1 construct: gene MAPK10
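Note: KINOMEscan kinase panel screen.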

Row | Compound | %Inh [%]
1 | COc1cc2ncn(-c3cc(OCc4ccncc4)c(C(N)=O)s3)c2cc1OC [GSK336313] | 1
2 | OCCCNc1nccc(-c2c(-c3cccc(C(F)(F)F)c3)nn3cc(C(F)(F)F)ccc23)n1 [GW630813] | 15
3 | Cc1ccc(Oc2ccc(Nc3ncnc4cc[nH]c34)cc2C)cn1 | 57
4 | COc1cc(Nc2nccc(N3CCC(NC(=O)C(C)c4ccc(Cl)cc4)C3)n2)cc(OC)c1OC (stereo not drawn) [GSK1379757] | 0
5 | Nc1nc(N)c2nc(-c3ccccc3)[nH]c2n1 [SKF-12778] | 8
6 | COc1cc(OC)cc(-c2cc3cnc(N)nc3nc2NC(=O)NC(C)(C)C)c1 | 0
7 | COc1cc2nccc(Nc3cccc(Oc4ccccc4)c3)c2cc1OC.Cl [GW284543] | 0
8 | CCn1c(-c2ccoc2)nc2cnccc21 [SB-733887] | 0
9 | CCn1c(-c2nonc2N)nc2ccccc21 [SB-693162/GW549034] | 62
10 | COC(=O)c1c(-c2ccccc2)c2cc(C)ccc2c(=O)n1Cc1ccccc1 | 48
11 | CCCNC(=O)Nc1ccc(Oc2ncnc3ccn(C)c23)cc1 | 0
12 | COc1ccc(-c2coc3ccc(-c4nnc(SCc5cccc(C#N)c5)o4)cc23)cc1 | 14
13 | CCC(=O)c1c(-c2ccccc2)c2cc(Cl)ccc2c(=O)n1Cc1cc(S(C)(=O)=O)n(CC(F)F)n1 | 99.4
14 | CN1C(=O)C(Nc2ccccc2)=C(c2ccccc2)C1=O [SB-300079] | 0
15 | Cc1ccccc1COc1cc(-n2cnc3cc(Cl)ccc32)sc1C(N)=O [GW813349] | 0
16 | COc1cc2ncn(-c3cc(OCCCc4ccccc4)c(C(N)=O)s3)c2cc1OC [GSK205189] | 12
17 | COc1cc2ncn(-c3cc(OCc4ccncc4Br)c(C(N)=O)s3)c2cc1OC [GW854278] | 5
18 | O=C1NC(=O)C(c2ccccc2)=C1Nc1cccc(O)c1 [SB-390534] | 4

Row | Compound | %Inh [%]
19 | Cc1cccc(-c2nc(Nc3ccc4c(cnn4C)c3)c3ccccc3n2)n1 [GW876731] | 28
20 | COc1ccc(CNC(=O)NC2CCN(c3ccnc(Nc4ccc(F)cc4)n3)C2)cc1 (stereo not drawn) [GSK1379706] | 13
21 | O=C(NCCNc1ccnc(Nc2ccc(F)cc2)n1)Nc1ccc2c(c1)OCO2 [GSK1379882] | 3
22 | CCS(=O)(=O)c1ccc(OC)c(Nc2ncc(-c3ccc(F)cc3)o2)c1.Cl [GW591947] | 0
23 | COC(=O)c1c(-c2ccccc2)c2cc(Br)ccc2c(=O)n1Cc1ccc(NC(=O)CCC(=O)O)cc1 | 99.3
24 | O=C(Nc1n[nH]c2cc(-c3ccccc3F)ccc12)C1CC1 [SB-733371] | 15
25 | Cc1nn2c(=O)cc(N3CCOCC3)nc2n1Cc1cccc(Cl)c1Cl [GSK2342769] | 5
26 | O=c1cc(N2CCOCC2)nc2n(Cc3ccc(F)c(Cl)c3)ccn12 [GSK2297099] | 5
27 | Cc1nnc(-c2ccc(C)c(-c3ccc(C(=O)O)cc3)c2)o1 [GW608005] | 0
28 | Cc1c(Cn2c(C)nn3c(=O)cc(N4CCO[C@H](C)C4)nc23)cccc1C(F)(F)F [GSK2373690] | 17
29 | Nc1ncnc2c1ncn2-c1cccc(F)c1 [SKF-97560] | 36
30 | Nc1ncnc2c1ncn2-c1ccc(Cl)cc1 [AH2635] | 0
31 | CC(C)(C)c1ccc(C(=O)Nc2cn3cc(-c4ccccc4)ccc3n2)cc1 | 0
32 | Nc1nc(-c2ccccc2F)c(-c2ccnc3ccccc23)s1 [GW560459] | 87
33 | CCC(=O)c1c(-c2ccccc2)c2cc(Cl)ccc2c(=O)n1Cc1cc(C(=O)NC2CC2)n(C)n1 | 99.8
34 | CCS(=O)c1ccc(-c2coc3ccc(-c4nnc(C)o4)cc23)cc1 (stereo not drawn) | 18
35 | COc1ccc(-c2cc3c(C)nc(N)nc3n([C@H]3CC[C@H](OCCO)CC3)c2=O)cn1 | 0
36 | O=C(Nc1ccc2c(c1)OCO2)NC1CCN(c2ccnc(NCc3ccc(F)cc3)n2)CC1 [GSK1379859] | 0

Each molecule was assayed on KIT-autoinhibited. Conditions: concentration: 1 μM, replicates: in singlicate; n = 1.

Row | Compound | %Inh [%]
37 | COc1cc2ncn(-c3cc(OCc4ccncc4)c(C(N)=O)s3)c2cc1OC [GSK336313] | 0
38 | OCCCNc1nccc(-c2c(-c3cccc(C(F)(F)F)c3)nn3cc(C(F)(F)F)ccc23)n1 [GW630813] | 13
39 | Cc1ccc(Oc2ccc(Nc3ncnc4cc[nH]c34)cc2C)cn1 | 12
40 | COc1cc(Nc2nccc(N3CCC(NC(=O)C(C)c4ccc(Cl)cc4)C3)n2)cc(OC)c1OC (stereo not drawn) [GSK1379757] | 0
41 | Nc1nc(N)c2nc(-c3ccccc3)[nH]c2n1 [SKF-12778] | 5
42 | COc1cc(OC)cc(-c2cc3cnc(N)nc3nc2NC(=O)NC(C)(C)C)c1 | 0
43 | COc1cc2nccc(Nc3cccc(Oc4ccccc4)c3)c2cc1OC.Cl [GW284543] | 0
44 | CCn1c(-c2ccoc2)nc2cnccc21 [SB-733887] | 61
45 | CCn1c(-c2nonc2N)nc2ccccc21 [SB-693162/GW549034] | 26
46 | COC(=O)c1c(-c2ccccc2)c2cc(C)ccc2c(=O)n1Cc1ccccc1 | 0
47 | CCCNC(=O)Nc1ccc(Oc2ncnc3ccn(C)c23)cc1 | 3
48 | COc1ccc(-c2coc3ccc(-c4nnc(SCc5cccc(C#N)c5)o4)cc23)cc1 | 1
49 | CCC(=O)c1c(-c2ccccc2)c2cc(Cl)ccc2c(=O)n1Cc1cc(S(C)(=O)=O)n(CC(F)F)n1 | 0
50 | CN1C(=O)C(Nc2ccccc2)=C(c2ccccc2)C1=O [SB-300079] | 17
51 | Cc1ccccc1COc1cc(-n2cnc3cc(Cl)ccc32)sc1C(N)=O [GW813349] | 0
52 | COc1cc2ncn(-c3cc(OCCCc4ccccc4)c(C(N)=O)s3)c2cc1OC [GSK205189] | 0
53 | COc1cc2ncn(-c3cc(OCc4ccncc4Br)c(C(N)=O)s3)c2cc1OC [GW854278] | 5
54 | O=C1NC(=O)C(c2ccccc2)=C1Nc1cccc(O)c1 [SB-390534] | 0

Row | Compound | %Inh [%]
55 | Cc1cccc(-c2nc(Nc3ccc4c(cnn4C)c3)c3ccccc3n2)n1 [GW876731] | 0
56 | COc1ccc(CNC(=O)NC2CCN(c3ccnc(Nc4ccc(F)cc4)n3)C2)cc1 (stereo not drawn) [GSK1379706] | 3
57 | O=C(NCCNc1ccnc(Nc2ccc(F)cc2)n1)Nc1ccc2c(c1)OCO2 [GSK1379882] | 0
58 | CCS(=O)(=O)c1ccc(OC)c(Nc2ncc(-c3ccc(F)cc3)o2)c1.Cl [GW591947] | 0
59 | COC(=O)c1c(-c2ccccc2)c2cc(Br)ccc2c(=O)n1Cc1ccc(NC(=O)CCC(=O)O)cc1 | 1
60 | O=C(Nc1n[nH]c2cc(-c3ccccc3F)ccc12)C1CC1 [SB-733371] | 0
61 | Cc1nn2c(=O)cc(N3CCOCC3)nc2n1Cc1cccc(Cl)c1Cl [GSK2342769] | 0
62 | O=c1cc(N2CCOCC2)nc2n(Cc3ccc(F)c(Cl)c3)ccn12 [GSK2297099] | 0
63 | Cc1nnc(-c2ccc(C)c(-c3ccc(C(=O)O)cc3)c2)o1 [GW608005] | 0
64 | Cc1c(Cn2c(C)nn3c(=O)cc(N4CCO[C@H](C)C4)nc23)cccc1C(F)(F)F [GSK2373690] | 0
65 | Nc1ncnc2c1ncn2-c1cccc(F)c1 [SKF-97560] | 25
66 | Nc1ncnc2c1ncn2-c1ccc(Cl)cc1 [AH2635] | 0
67 | CC(C)(C)c1ccc(C(=O)Nc2cn3cc(-c4ccccc4)ccc3n2)cc1 | 0
68 | Nc1nc(-c2ccccc2F)c(-c2ccnc3ccccc23)s1 [GW560459] | 0
69 | CCC(=O)c1c(-c2ccccc2)c2cc(Cl)ccc2c(=O)n1Cc1cc(C(=O)NC2CC2)n(C)n1 | 0
70 | CCS(=O)c1ccc(-c2coc3ccc(-c4nnc(C)o4)cc23)cc1 (stereo not drawn) | 0
71 | COc1ccc(-c2cc3c(C)nc(N)nc3n([C@H]3CC[C@H](OCCO)CC3)c2=O)cn1 | 0
72 | O=C(Nc1ccc2c(c1)OCO2)NC1CCN(c2ccnc(NCc3ccc(F)cc3)n2)CC1 [GSK1379859] | 0
